Experimental findings from PubChem BioAssay (EPA / NIEHS) are described below.

SMILES strings stand for the structures. Records with an inconclusive call do not appear. The source made the active and inactive calls. How the source made its calls: active means hit-call score of the fitted dose curve at least 0.9, where 1 is the maximum; inconclusive means response in the unintended direction; inactive means score below 0.9.

For orientation: AC50 means the concentration at which the activity in the assay is half-maximal.

Chain of rat Serotonin Transporter (SERT), Slc6a4 (gene 25553) (P31652 whole entry, looked up): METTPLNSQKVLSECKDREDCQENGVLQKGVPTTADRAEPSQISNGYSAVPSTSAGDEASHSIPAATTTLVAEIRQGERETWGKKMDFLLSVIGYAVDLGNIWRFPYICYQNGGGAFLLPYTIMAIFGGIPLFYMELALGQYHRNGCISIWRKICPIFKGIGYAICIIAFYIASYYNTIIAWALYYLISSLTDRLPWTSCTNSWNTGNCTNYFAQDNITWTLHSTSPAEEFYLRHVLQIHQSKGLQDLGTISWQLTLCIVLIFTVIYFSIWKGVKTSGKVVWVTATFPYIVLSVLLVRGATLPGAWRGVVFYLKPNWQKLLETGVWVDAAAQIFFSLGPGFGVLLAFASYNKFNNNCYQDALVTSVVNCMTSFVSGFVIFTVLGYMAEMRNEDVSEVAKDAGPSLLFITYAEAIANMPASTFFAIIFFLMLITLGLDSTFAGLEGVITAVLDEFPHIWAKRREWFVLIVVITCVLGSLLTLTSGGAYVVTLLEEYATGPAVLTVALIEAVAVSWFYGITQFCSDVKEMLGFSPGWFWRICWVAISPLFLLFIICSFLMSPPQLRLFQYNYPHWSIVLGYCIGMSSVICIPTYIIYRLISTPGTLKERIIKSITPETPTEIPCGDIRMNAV

In one experiment the target is human Serotonin Transporter (SERT), SLC6A4 (gene 6532) (UniProt P31645). Description: NVS_TR_hSERT: NovaScreen (NVS) Transporter Assay for human Serotonin Transporter (SERT) (AID 2283372). On the procedure: NVS_TR_hSERT is a biochemical, single-readout assay that uses extracted gene-proteins from Human platelet membranes in a tissue-based cell-free assay. Measurements were taken 1 hour after chemical dosing in a 96-well plate.NVS_TR_hSERT is one of one assay component(s) measured or calculated from the NVS_TR_hSERT assay. It is designed to make measurements of radioligand binding, a form of binding reporter, as detected with scintillation counting signals by Filter-based radiodetection technology.Data from the assay component NVS_TR_hSERT was analyzed into 1 assay endpoint. This assay endpoint, NVS_TR_hSERT, was analyzed in the positive analysis fitting direction relative to DMSO as the negative control and baseline of activity. Using a type of binding reporter, loss-of-signal activity can be used to understand changes in the binding as they relate to the gene SLC6A4. Furthermore, this assay endpoint can be referred to as a primary readout, because the performed assay has only produced 1 assay endpoint. To generalize the intended target to other relatable targets, this assay endpoint is annotated to the transporter intended target family, where the subfamily is neurotransmitter transporter.
Chain of human Serotonin Transporter (SERT), SLC6A4 (gene 6532) (P31645 whole entry, looked up): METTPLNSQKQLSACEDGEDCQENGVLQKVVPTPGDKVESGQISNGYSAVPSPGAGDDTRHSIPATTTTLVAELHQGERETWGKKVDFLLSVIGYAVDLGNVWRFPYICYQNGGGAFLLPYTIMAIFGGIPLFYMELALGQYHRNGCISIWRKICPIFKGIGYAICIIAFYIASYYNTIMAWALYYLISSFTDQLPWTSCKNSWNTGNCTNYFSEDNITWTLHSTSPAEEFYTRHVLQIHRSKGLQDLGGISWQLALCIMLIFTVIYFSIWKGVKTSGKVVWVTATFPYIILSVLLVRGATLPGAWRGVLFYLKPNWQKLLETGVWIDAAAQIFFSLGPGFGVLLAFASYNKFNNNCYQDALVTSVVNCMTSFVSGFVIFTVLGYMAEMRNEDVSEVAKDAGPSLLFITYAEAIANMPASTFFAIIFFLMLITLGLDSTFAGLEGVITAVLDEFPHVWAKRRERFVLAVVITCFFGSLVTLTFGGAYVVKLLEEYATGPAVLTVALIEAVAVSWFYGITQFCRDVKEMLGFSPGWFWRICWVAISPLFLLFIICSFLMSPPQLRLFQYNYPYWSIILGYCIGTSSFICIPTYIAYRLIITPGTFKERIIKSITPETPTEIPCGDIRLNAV
Binding assays used specific radioligands (tritiated, iodinated) with non-radioactive competitive displacement ligands in agonist or antagonist protocols (as indicated) and various reference compounds and inhibitors to titrate specific binding to receptors and transporters. Most enzyme assays (CYPs, kinases, phosphatases, proteases, HDACs) used recombinant protein and specific substrates (fluorescence mostly, some colorimetric and radioactive) and inhibitors, followed by a biochemical separation of substrate and product. All assays for the biochemical HTS were initially run in duplicate at a single concentration (10 uM for CYP450 assays and 25 uM for all others). […] Each assay was run with positive and negative controls, and concurrent controls on every plate. […]
As for `C/C=C/C=C/C(=O)O`, the molecule was classed as inactive.
As to `O=C(N[C@@H](c1ccccc1)[C@@H]1CCCCN1)c1cccc(C(F)(F)F)c1Cl`, the AC50 is 9.57 µM (active).
With `COc1ccc(OC(F)(F)F)cc1CN[C@H]1CCCN[C@H]1c1ccccc1`, the AC50 is 12.5 µM (active).

In another experiment the test system is rat Norepinephrine Transporter (NET), gene 83511. Description: NVS_TR_rNET: NovaScreen (NVS) Transporter Assay for rat Norepinephrine Transporter (NET) (AID 2283373). The method in brief: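 Rat forebrain membranes; radioligand binding measured by filter-based scintillation counting 1 hour after dosing. Loss of specific binding versus DMSO baseline scored; primary screen in duplicate at 25 uM, actives followed up in concentration series.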
Regarding `CCN(CC)CCOc1ccc(C(=C(Cl)c2ccccc2)c2ccccc2)cc1`, the AC50 is 10.2 µM (active).
Same read-out and setting: to `CN(C)C(=O)NC1(c2ccccc2)CCN(CCC[C@]2(c3ccc(Cl)c(Cl)c3)CCCN(C(=O)c3ccccc3)C2)CC1` belongs 3.55 µM (active); to `CN(C)CCCN1c2ccccc2Sc2ccc(Cl)cc21`, 0.0781 µM (active).
On the same count and under the same terms, to `CCc1nc(N)nc(N)c1-c1ccc(Cl)cc1` belongs 6.82 µM (active); to `COc1ccc(OC(F)(F)F)cc1CN[C@H]1CCCN[C@H]1c1ccccc1`, 8.18 µM (active).
As for `NC(=Nc1ccccc1)Nc1ccccc1`, the outcome was inactive.
`CSc1ccc(Oc2ccc(S(N)(=O)=O)cc2CN(C)C)cc1C`: the AC50 is 25 µM (active).

The target of the next experiment is human Dopamine Transporter (DAT), SLC6A3 (gene 6531) (UniProt Q01959). Briefly: NVS_TR_hDAT: NovaScreen (NVS) Transporter Assay for human Dopamine Transporter (DAT) (AID 2283374).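 Further: activity means loss of bound radioligand signal relative to DMSO.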 The procedure, abridged: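 Cell-free radioligand displacement binding at human DAT, 1 h after dosing, with filtration and scintillation counting. Primary screen in duplicate at 25 uM, actives then in concentration series. Loss of bound signal versus DMSO scored.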
Chain of human Dopamine Transporter (DAT), SLC6A3 (gene 6531) (Q01959 whole entry, looked up): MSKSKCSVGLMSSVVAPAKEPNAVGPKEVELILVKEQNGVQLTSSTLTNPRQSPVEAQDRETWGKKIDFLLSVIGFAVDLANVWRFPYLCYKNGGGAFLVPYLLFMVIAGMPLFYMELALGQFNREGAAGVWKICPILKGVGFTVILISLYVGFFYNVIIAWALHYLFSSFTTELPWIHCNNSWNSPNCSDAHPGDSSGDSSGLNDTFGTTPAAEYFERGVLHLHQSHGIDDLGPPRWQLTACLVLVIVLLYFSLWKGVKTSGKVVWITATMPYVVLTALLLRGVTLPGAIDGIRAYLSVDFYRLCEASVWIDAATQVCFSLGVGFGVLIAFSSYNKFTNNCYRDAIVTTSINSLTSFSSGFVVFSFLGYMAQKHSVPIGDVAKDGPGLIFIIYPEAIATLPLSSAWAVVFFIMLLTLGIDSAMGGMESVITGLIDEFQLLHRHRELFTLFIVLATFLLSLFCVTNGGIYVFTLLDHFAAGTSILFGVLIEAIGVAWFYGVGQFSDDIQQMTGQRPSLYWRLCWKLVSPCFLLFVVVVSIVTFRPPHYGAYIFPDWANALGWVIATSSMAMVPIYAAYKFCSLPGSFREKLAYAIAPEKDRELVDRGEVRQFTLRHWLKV
Take `CC(C)NCC(O)c1ccc(O)c(O)c1` (stereo not given): the AC50 is 11.1 µM (active).
As to `CN(C)C(=O)NC1(c2ccccc2)CCN(CCC[C@]2(c3ccc(Cl)c(Cl)c3)CCCN(C(=O)c3ccccc3)C2)CC1`, the AC50 is 0.418 µM (active).
Still for that read-out and setting: to `CC(COCC(C)OC(=O)c1ccccc1)OC(=O)c1ccccc1` (stereo not given) belongs 19.2 µM (active).
For the molecule `CCCCC(CC)COP(=O)(OCC(CC)CCCC)OCC(CC)CCCC` (stereo not given), the outcome was inactive.
Take `O=C(N[C@@H](c1ccccc1)[C@@H]1CCCCN1)c1cccc(C(F)(F)F)c1Cl`: the AC50 was 12.2 µM (active).
Turning to `Cn1cnc2c1c(=O)[nH]c(=O)n2C`, the outcome was inactive.
As to `CN(C)CCCN1c2ccccc2Sc2ccc(Cl)cc21`, the AC50 was 4.24 µM (active).
On to `Cc1cc(SC2=C(O)C[C@@](CCc3ccc(N)cc3)(C(C)C)OC2=O)c(C(C)(C)C)cc1CO`, for which the result was inactive.
Turning to `CCCCCCCCCCCCCCOS(=O)(=O)O`, the AC50 is 41 µM (active).
On the same count and under the same terms, to `CCc1nc(N)nc(N)c1-c1ccc(Cl)cc1` belongs 0.754 µM (active).
Still for that read-out and setting: to `CSc1ccc(Oc2ccc(S(N)(=O)=O)cc2CN(C)C)cc1C` belongs 4.52 µM (active).
As to `O=C1OC(c2ccc(O)cc2)(c2ccc(O)cc2)c2ccccc21`, the AC50 is 6.6 µM (active).

For a further experiment, the target named is rat Serotonin Transporter (SERT), Slc6a4 (gene 25553) (UniProt P31652). Description: NVS_TR_rSERT: NovaScreen (NVS) Transporter Assay for rat Serotonin Transporter (SERT) (AID 2283375). The method in brief:
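Rat forebrain membranes; radioligand displacement at SERT read by filter-based scintillation counting, 1 h after dosing. Screened in duplicate at 25 uM, actives then run in concentration series; loss of signal versus DMSO baseline.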
For `CCN(CC)CCOc1ccc(C(=C(Cl)c2ccccc2)c2ccccc2)cc1`, the concentration at half-maximal activity (AC50) is 7.45 µM (active).
`O=C(N[C@@H](c1ccccc1)[C@@H]1CCCCN1)c1cccc(C(F)(F)F)c1Cl`: the AC50 is 7.98 µM (active).
Still for that read-out and setting: the figure for `Cn1cnc2c1c(=O)[nH]c(=O)n2C` is 2.36 µM (active); for `CN(C)CCCN1c2ccccc2Sc2ccc(Cl)cc21` it is 2.55 µM (active).
On to `Cc1cc(SC2=C(O)C[C@@](CCc3ccc(N)cc3)(C(C)C)OC2=O)c(C(C)(C)C)cc1CO`, for which the molecule was classed as inactive.
Consider `CCc1nc(N)nc(N)c1-c1ccc(Cl)cc1`, for which the AC50 is 9.78 µM (active).
On the same count and under the same terms, to `COc1ccc(OC(F)(F)F)cc1CN[C@H]1CCCN[C@H]1c1ccccc1` belongs 11.7 µM (active); to `CSc1ccc(Oc2ccc(S(N)(=O)=O)cc2CN(C)C)cc1C`, 0.00229 µM (active).
